This is a sample that favours compounds with a hit; in the whole collection about 7% have one here.
ATXN2 expr inh: reduces ATXN2 reporter expression in HEK-293 cells | 360,000 compounds, 0.72% hits | HEK-293 ATXN2-luciferase reporter, luminescence, 24 h | Potency, µM (highest dose often 57 µM), for inactives: top-dose activity change, negative = inhibition, hits mostly inhibitors; also: potency is read from the fitted curve at half-maximal effect; % is scaled to controls: 0 for no effect and ±100 for the full control effect; nearly all actives have a fitted effect of over 55% in size
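qHTS (up to 57 uM final) was run with 24 h compound exposure of reporter cells at 37 °C. Each well was multiplexed: SteadyGlo luminescence measured ATXN2-luciferase expression after a fluorogenic Gly-Phe-AFC viability readout (25 uM final).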
ATXN viability: reduces viability in counter-screen for ATXN expression inhibitors; AID 651635; S2 cells (HEK-293 line with an ATXN2-luciferase reporter) viability, CellTiter-Fluor protease fluorescence, 24 h; Potency, µM (highest dose often 56.7 µM), usual class: cytotoxic; 400,000 compounds, 0.49% hits; also: potency is read from the fitted curve at half-maximal effect; nearly all actives have a fitted effect of over 40% in size
DRD3 agonist: agonists of human D3 dopamine receptor; P35462; D3R DiscoveRx beta-arrestin cells, luminescence, 90 min; max activation, %; 410,000 compounds, 0.58% hits; AID 652048; in the data active = max activation above about 30%; also: 0% is about no effect
Target sequence (P35462 whole entry, looked up): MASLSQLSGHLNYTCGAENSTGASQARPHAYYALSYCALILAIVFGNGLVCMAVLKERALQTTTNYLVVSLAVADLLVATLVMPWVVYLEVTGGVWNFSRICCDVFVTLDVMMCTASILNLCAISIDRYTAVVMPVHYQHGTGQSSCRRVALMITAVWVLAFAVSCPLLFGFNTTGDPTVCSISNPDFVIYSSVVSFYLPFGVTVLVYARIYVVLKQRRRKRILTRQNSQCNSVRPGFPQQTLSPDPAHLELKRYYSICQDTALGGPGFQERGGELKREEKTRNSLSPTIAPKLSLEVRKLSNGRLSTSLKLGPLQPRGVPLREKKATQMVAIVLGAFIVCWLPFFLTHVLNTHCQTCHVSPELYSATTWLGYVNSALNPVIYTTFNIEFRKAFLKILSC
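Cells at 1500/well, incubated overnight, then treated with pinned compounds (dopamine as control) for 90 min at 37 degrees C. DiscoveRx reagent added for 30 - 60 minutes at room temperature; luminescence read.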
D3 antag: antagonists of human D3 dopamine receptor; P35462; 360,000 compounds, 2.5% hits; AID 652054; max response, negative = inhibition, %; D3R cells, DiscoveRx beta-arrestin luminescence, antagonist mode; active compounds read low; in the data active = max response below about -50%; inconclusive = no clear call, values can overlap the other calls; also: % is scaled to controls: 0 for no effect and ±100 for the full control effect
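Cells expressing the human receptor were seeded at 1500 cells/well, incubated overnight at 37 degrees C in 5% CO2, then exposed to library compounds with dopamine controls for 90 minutes at 37 degrees C before luminescent detection.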
a7 integrin act: activates integrin-mediated alleviation for muscular dystrophy; alpha7betagal myoblasts, beta-gal FDG fluorescence, 48 h; Potency, µM (top dose mostly 38.3 µM), for inactives: at the highest dose activation, most hits filed as activators; 350,000 compounds, 0.064% hits;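 also: potency is read from the fitted curve at half-maximal effect; 100% = response of the positive control SU9516; nearly all actives have a fitted effect of over 60% in size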
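Alpha7betagal+/- myoblasts (passage 13) were plated 16-24 hr, then exposed to compounds (1:260 dilution of DMSO stock) for 48 hours at 37C. After MPER lysis, β-galactosidase reporter activity was read as FDG fluorescence (ex 480/em 540) after 30 minutes.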
IL1B secr inh: inflammasome signaling inhibition, IL-1 beta readout; THP-1 LPS/ATP IL-1B secretion, AlphaLISA, 16 h; active compounds read low; activity change, % at 57.5 µM; 360,000 compounds, 4.7% hits; AID 743279; in the data active = activity change below about -50%; inconclusive = mostly about -30% to -49%; also: % is scaled to controls: 0 for no effect and ±100 for the full control effect
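THP-1 cells pretreated 1 hr with compounds (up to 57.5 uM final), then stimulated with LPS (250 ng/mL final) plus ATP (1.25 mM final); secreted IL-1B measured by AlphaLISA after 16 hr, decreased signal indicating inhibition.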
An asterisk follows results filed as active; i = inactive; ? = inconclusive; . = no result shown; ! = a repeat was not active. Unless noted, calls follow the shape of the dose curve; as a rule, active = well fitted curve in the direction sought with a large enough effect; inconclusive = small, poorly fitted or top-dose-only effect, or another doubt; inactive = no such curve, though single readings can be large; an effect the other way counts as inactive or inconclusive.

SMILES	ATXN2 expr inh	ATXN viability	DRD3 agonist	D3 antag	a7 integrin act	IL1B secr inh
CC(=O)Nc1cccc(-c2ccnc3c2CC(C)(C(=O)Nc2cccc(C(F)(F)F)c2)O3)c1 (centres undefined)	?	?	-13	-13	.	-4
CCc1nnc(NC(=O)c2nc(S(=O)(=O)Cc3ccc(C)cc3)ncc2Cl)s1	?	.	-19	-50*	-73%	-102*
CC(=O)Nc1ccc(S(=O)(=O)NN=Cc2ccc(Cl)c(Cl)c2)cc1	-19%	i	11	-71*	-1%	-8
O=C(Nc1nnc(-c2ccc3c(c2)OCCO3)o1)c1ccc(Cc2ccccc2)cc1	?	25µM*	7	-14	-21%	5
CN(CC(=O)Nc1ccccc1Br)C(=O)c1ccccc1OCc1ccc(Cl)cc1	-18%	i	-6	-18	11%	-59*
COc1ccccc1N1CCN(CCCCCCOc2ccc(F)cc2)CC1	?	?	-5	-52*	-35%	-23
COc1ccc(/C=N/n2c(C3CCCCC3)n[nH]c2=S)c(OC)c1	.	i	-7	1	-28%	-6
O=C(CC1CCC1)NC(c1ccccc1)c1ccccc1	-6%	i	-8	0	-3%	6
Cc1cc(C(=O)CSc2n[nH]c(N)n2)c(C)n1-c1ccc(F)cc1	31%	i	-4	-26	-10%	2
Cc1ccc(Cl)cc1-n1ncc2c(NCCCn3ccnc3)ncnc21	-19%	i	-16	.	.	.
COc1cc2c(cc1OC)CN(Cc1cccs1)CC2	-26%	i	-12	-54*	7%	-4
O=C(COc1ccc(Cl)cc1)N1CCN(Cc2ccc3c(c2)OCO3)CC1	?	i	-35	4	43%	-51*!
CC1(C(=O)Nc2ccc3c(c2)OCO3)CCN1C(=O)CCc1ccc(Cl)cc1Cl (centres undefined)	-7%	28µM*	1	10	.	-3
CCOc1ccc(S(=O)(=O)N2CCN(c3ccc(Cl)c(Cl)c3)CC2)c2ccccc12	-5%	i	-9	.	.	.
O=C(CSc1nnc(CNC(=O)c2ccccc2)o1)c1ccc(Cl)cc1	-14%	i	3	18	-11%	-1
CNC(=S)N1N=C(c2cccs2)CC1c1ccc(F)cc1 (centres undefined)	-14%	i	19	-4	0%	-51*
COc1ccc(C2C=C(C)Nc3ncnn32)cc1 (centres undefined)	60%	i	-3	4	-16%	5
COc1cc(CCC(=O)OCC(=O)Nc2c(C)cccc2C(C)C)cc(OC)c1OC	2%	i	4	10	-3%	17
CN(C)S(=O)(=O)c1cccc(C(=O)Nc2cc(S(=O)(=O)N3CCOCC3)ccc2N2CCCC2)c1	10%	i	2	5	-8%	?
COC(=O)c1c(NC(=O)/C=C/C(=O)O)sc(C)c1-c1ccc(C(C)C)cc1	?	i	-16	?	-3%	-101*
COc1cccc(CCNC(=O)c2cc(COc3cccc(OC)c3)on2)c1	.	i	-6	-21	6%	-1
Cc1cccc(N(Cc2ccccc2)C(=O)CN2C(=O)NC3(CCCCC3C)C2=O)c1 (centres undefined)	5%	i	3	-9	18%	11
c1ccc2c(OCCCN3CCCCCC3)cccc2c1	.	?	-16	-60*	-5%	?
COc1ccccc1N1CCN(CCC(=O)Nc2cccc(Cl)c2)CC1	-30%	i	-13	-124*	-16%	0
Cn1c(-c2ccc(F)cc2)cnc1NCc1cc2c(cc1[N+](=O)[O-])OCO2	-13%	?	-16	-8	13%	-64*
SMILES	ATXN2 expr inh	ATXN viability	DRD3 agonist	D3 antag	a7 integrin act	IL1B secr inh
O=C1CCC2S/C(=C/Nc3ccc(C(F)(F)F)cc3)C(=O)N12 (centres undefined)	2.8µM*	i	3	-19	-6%	-13
O=C(CN1CCN(S(=O)(=O)N2CCCCC2)CC1)Nc1ccc(Cl)c(Cl)c1	-25%	i	15	-16	-6%	-77*
CC1CCN(C(=O)c2ccccc2NC(=O)c2nsc3ccccc23)CC1	.	.	-15	.	.	.
CC(C(=O)Nc1ccc(S(=O)(=O)N2CCCC2)cc1)N1CCN(c2ccccc2O)CC1 (centres undefined)	.	i	8	10	-28%	-2
CC(C)(C)c1cc(Cl)ccc1OCCOCCN1CCCC1	?	?	-29	-30	-66%	-75*
CC(Sc1nnc(CN2CCCC2)n1Cc1ccccc1)C(=O)Nc1ccccc1 (centres undefined)	6%	i	-5	1	-4%	20
CCc1cccc(NC(=O)C2CCCN(c3ncnc4c3nc3n4CCCCC3)C2)c1 (centres undefined)	?	?	3	-13	1%	-54*
COc1ccc(N/N=C(/N=Nc2nc(C)cc(=O)[nH]2)c2ccccc2)cc1	?	28µM*	-6	-57*	-35%	56
O=C(NC1CCCC1)c1sc(=S)n2c1[nH]c(=O)c1ccccc12	?	i	1	22	0%	-85*
CC1=CN2C(=N)/C(=C/c3ccc([N+](=O)[O-])o3)C(=O)N=C2S1	-3%	.	-3	-13	-42%	-104*
CCOC(=O)Nc1cc(OC)cc2ccc(C)nc12	.	i	3	19	4%	-22
C=CCn1c(SCC(=O)Nc2ccc(C(=O)O)cc2)nc2sc(C)c(C)c2c1=O	5%	?	9	-5	-16%	-13
CC1=NN(C)C(=O)C1Cc1c(F)cccc1Cl (centres undefined)	0%	i	-5	1	-1%	6
CCO[C@H]1OC(C(=O)N2CCN(Cc3ccc4c(c3)OCO4)CC2)=C[C@@H](c2ccc3c(c2)OCO3)[C@@H]1CCCO	-2%	i	-6	25	-13%	-12
COc1ccc(-n2c(-c3cccc(F)c3)nc3c(cnn3-c3ccc(C)cc3)c2=O)cc1	15%	i	8	.	.	.
CC1=C([N+](=O)[O-])C(c2ccccc2)NC(=O)N1 (centres undefined)	3%	i	2	25	-5%	-18
COc1ccc(CCNC(=O)CSc2ccc(NC(C)=O)cc2)cc1OC	14%	i	8	-6	-26%	9
O=c1c2cc(C(F)(F)F)ccc2sn1-c1ccccc1	4%	?	3	3	-17%	2
O=C(c1ccc(S(=O)(=O)Nc2ccc(F)cc2)cc1)N1CCN(c2ccccn2)CC1	?	?	-6	-13	?	-54*
Oc1cccc(/C=N/N2CCN(C3c4ccccc4-c4ccccc43)CC2)c1	4%	i	2	15	0%	-57*
CCN1/C(=C/C(C)=C/c2sc3ccccc3[n+]2CC)Sc2ccccc21	?	5.6µM*	-9	-59*!	?	-97*
COc1ccc2ccccc2c1/C=N/NC(=O)c1ccc([N+](=O)[O-])cc1	-8%	i	-34	-97*	13%	-8
COc1ccccc1CNS(=O)(=O)c1cc(-c2cc(C)no2)ccc1C	.	.	2	.	.	.
COc1ccc(N(C)C(=O)c2cc3c(Cl)nc4ccccc4c3s2)cc1	-14%	i	66*	15	-17%	-68*

Source: PubChem BioAssay
